NCOA2 inhibitor = human SRC2 (NCOA2) inhibition; Q15596; HEK293 GAL4-SRC2 luciferase reporter, luminescence; inhibition, % at 9 µM; 370,000 compounds, 0.17% hits;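 active = inhibition above the mean inhibition of all tested compounds plus 3 SD, set per campaign, cut at about 52% in these data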;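 also: 0% = DMSO treated cells and 100% = cells given Gossypol at 36 µM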
Target sequence (Q15596 whole entry, looked up, the tested form may be a part): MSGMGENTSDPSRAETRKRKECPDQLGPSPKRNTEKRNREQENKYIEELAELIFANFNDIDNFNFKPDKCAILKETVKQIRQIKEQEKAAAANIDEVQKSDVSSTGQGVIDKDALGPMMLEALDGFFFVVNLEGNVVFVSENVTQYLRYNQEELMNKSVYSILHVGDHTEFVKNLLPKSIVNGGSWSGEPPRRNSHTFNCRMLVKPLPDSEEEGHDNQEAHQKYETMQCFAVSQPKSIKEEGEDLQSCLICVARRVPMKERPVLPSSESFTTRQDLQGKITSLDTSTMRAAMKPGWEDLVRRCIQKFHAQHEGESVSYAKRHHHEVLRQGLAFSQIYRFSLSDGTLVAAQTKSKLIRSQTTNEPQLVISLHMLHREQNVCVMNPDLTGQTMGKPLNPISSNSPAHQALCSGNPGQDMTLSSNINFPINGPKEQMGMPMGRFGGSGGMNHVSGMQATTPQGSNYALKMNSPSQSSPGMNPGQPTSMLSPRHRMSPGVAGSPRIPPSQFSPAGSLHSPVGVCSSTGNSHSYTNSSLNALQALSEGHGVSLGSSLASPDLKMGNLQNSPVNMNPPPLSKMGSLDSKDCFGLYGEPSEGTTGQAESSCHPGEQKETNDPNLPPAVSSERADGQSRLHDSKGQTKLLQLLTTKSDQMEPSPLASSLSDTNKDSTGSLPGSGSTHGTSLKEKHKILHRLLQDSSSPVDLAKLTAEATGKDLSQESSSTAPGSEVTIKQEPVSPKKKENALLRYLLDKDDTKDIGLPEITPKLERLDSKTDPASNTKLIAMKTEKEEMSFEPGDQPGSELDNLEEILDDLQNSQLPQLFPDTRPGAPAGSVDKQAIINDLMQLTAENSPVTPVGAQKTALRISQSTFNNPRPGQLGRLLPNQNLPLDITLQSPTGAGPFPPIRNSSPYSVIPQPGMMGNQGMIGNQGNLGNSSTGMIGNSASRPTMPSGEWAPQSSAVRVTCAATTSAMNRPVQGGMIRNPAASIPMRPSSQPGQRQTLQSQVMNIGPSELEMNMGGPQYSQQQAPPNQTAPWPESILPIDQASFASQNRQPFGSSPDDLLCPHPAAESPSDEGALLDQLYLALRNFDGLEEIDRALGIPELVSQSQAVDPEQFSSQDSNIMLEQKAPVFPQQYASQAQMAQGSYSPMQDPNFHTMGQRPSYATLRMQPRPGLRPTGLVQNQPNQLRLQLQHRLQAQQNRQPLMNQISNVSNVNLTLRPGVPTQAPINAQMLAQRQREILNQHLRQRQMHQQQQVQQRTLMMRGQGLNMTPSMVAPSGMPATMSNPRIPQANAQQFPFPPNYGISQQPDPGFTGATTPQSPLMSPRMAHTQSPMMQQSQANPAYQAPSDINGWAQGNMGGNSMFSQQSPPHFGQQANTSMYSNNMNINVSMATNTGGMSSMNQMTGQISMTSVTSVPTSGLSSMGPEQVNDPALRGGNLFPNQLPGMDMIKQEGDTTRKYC
NCOA3 inh = inhibits human SRC3 coactivator | Q9Y6Q9 | 360,000 compounds, 0.17% hits | inhibition, % at 3.6 µM | HEK293 GAL4-SRC3 luciferase reporter, luminescence | AID 588352;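 active = inhibition above a per-campaign cutoff, the mean of all compounds plus 3 SD, cut at about 60% in these data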;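 also: 0% = DMSO-treated cells and 100% = gossypol-treated cells at 36 µM; higher means less SRC3-driven luciferase light from the GAL4 reporter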
LRH-1 inv ag = NR5A2 inverse agonism in reporter assay | 360,000 compounds, 0.13% hits | AID 602396 | HEK293T StAR-luciferase reporter, LRH-1 transfected, 24 h | O00482 | inhibition, % at 3.6 µM;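 active = inhibition above the mean inhibition of all tested compounds plus 3 SD, cut at about 73% in these data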;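 also: 0% = DMSO wells and 100% = reporter-only cells lacking LRH-1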
COUP-TFII inh = inhibitors of human COUP-TFII (NR2F2) | P24468 | HEK293T NGFI-A luciferase reporter, luminescence | inhibition, % at 8.6 µM | 370,000 compounds, 0.7% hits | AID 686940;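 active = inhibition above a per-plate cutoff, mean inhibition of test wells between control levels plus 3 SD, cut at about 38% in these data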;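 also: cells cotransfected with COUP-TFII expression vector driving the NGFI-A reporter; 0% = median of COUP-TF2 test wells and 100% = reporter-only cells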
SRC1 inh = inhibits human SRC1 coactivator | inhibition, % at 3.6 µM | 360,000 compounds, 0.12% hits | HEK293 GAL4-SRC1 luciferase reporter, luminescence | Q15788;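 active = inhibition above the campaign mean plus 3 SD, with each screening campaign given its own cutoff, cut at about 60% in these data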;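 also: 0% = DMSO treated cells and 100% = gossypol at 36 µM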
Gli-Sufu antag = Gli-Sufu pathway antagonism. 340,000 compounds, 0.74% hits. Sufu-KO-LIGHT fibroblasts, Gli luciferase reporter luminescence. inhibition, % at 5 µM;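 active = inhibition above about 55%, limit read from the data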;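 also: 0% = DMSO-treated cells and 100% = wells with medium but no cells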
Gli-Sufu confirm = confirmation of Gli-SUFU pathway antagonists | shares compounds with Gli-Sufu antag | Sufu-KO-LIGHT cells, Gli luciferase reporter, luminescence | inhibition, % at 5 µM | 2,500 compounds, 40% hits;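 active = mean inhibition at 5 µM reaching about 45%, limit read from the data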;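 also: plate controls were DMSO-treated cells for no effect and wells lacking cells for full effect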
Gli cytotox = cytotoxicity counter-screen for Gli-SUFU antagonists. Sufu-KO-LIGHT cells cytotoxicity, ATP luminescence. shares compounds with Gli-Sufu antag. cytotoxicity, % at 5 µM. 2,500 compounds, 32% hits. AID 651994;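 active = mean cytotoxicity at 5 µM above about 25%, limit read from the data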;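 also: cells exposed to compound overnight for roughly 16 to 18 hours; plate controls were DMSO wells with cells for no effect and medium without cells for full effect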
Wnt3a counter = Wnt3a reporter inhibition counter-screen. inhibition, % at 6.25 µM. Wnt-LIGHT cells, Wnt3a-driven luciferase reporter, luminescence. 2,500 compounds, 20% hits. shares compounds with Gli-Sufu antag;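 active = mean inhibition above about 25%, limit read from the data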
Gal4-VP16 ctr = counter-screen for COUP-TFII antagonists: inhibitors of VP16. AID 687007. 2,500 compounds, 25% hits. shares compounds with COUP-TFII inh. HEK293 Gal4-VP16 luciferase reporter, luminescence. inhibition, % at 8.5 µM; in the data active = inhibition above about 13%
NR2F2 inh conf = COUP-TFII (NR2F2) inhibition, confirmation assay. shares compounds with COUP-TFII inh. HEK293 NGFI-A luciferase reporter, luminescence. inhibition, % at 8.5 µM. 2,500 compounds, 45% hits;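 active = mean inhibition over three repeats above a set limit taken from the earlier primary screen, cut at about 38% in these data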;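 also: 100% = cells given the luciferase reporter alone without the COUP-TF2 vector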
* marks the source's active call; other numbers are inactive results; x = no result given; ! = not active in a repeat. Sampled rows, rich in hits. Any-hit rate of the full collection: about 1.3%.

SMILES	NCOA2 inhibitor	NCOA3 inh	LRH-1 inv ag	COUP-TFII inh	SRC1 inh	Gli-Sufu antag	Gli-Sufu confirm	Gli cytotox	Wnt3a counter	Gal4-VP16 ctr	NR2F2 inh conf
CCOc1cc(S(=O)(=O)NCc2ccncc2)ccc1Cl	0.7	18.8	44.2	74.5*	18.2	78.5*	78.7*	41.7*	1.9	10.0	63.0*
Cc1cccc(C(=O)Nc2ccc(N3CCN(c4ccc(C(F)(F)F)cn4)CC3)nc2)c1	9.9	12.9	8.0	8.9	-16.7	10.7	x	x	x	x	x
CC1(C)CC(N2CCN(Cc3ccccc3)CC2)=CC(=[N+]2CCCCC2)C1	28.7	43.8	56.6	52.5*	36.9	79.2*	85.3*	33.9*	38.8*	5.5	35.6
COc1ccc(Br)cc1C(=O)NC(=S)Nc1ccc(CN2CCOCC2)cc1	-28.9	22.5	4.5	-11.6	8.7	50.5	20.0	11.7	-16.9	x	x
CN1/C(=C\P(=O)(N(C)C)N(C)C)C(C)(C)c2ccccc21	5.0	11.5	25.8	45.6*	4.2	76.0*	70.4*	29.9*	28.6*	-5.9	-0.2
CN(C)c1cc[n+](Cc2c(Cl)cccc2Cl)cc1	-0.1	22.6	45.9	47.0*	5.7	72.9*	67.5*	17.1	29.7*	4.8	34.0
COc1ccc(CN(C)C(=O)c2cccc(NC(=O)CC3SC(N4CCCCC4)=NC3=O)c2)c(OC)c1 (stereo not drawn)	27.0	45.4	18.6	58.2*	12.7	65.4*	48.9*	12.8	-4.8	0.3	43.8*
CCOC(=O)Cc1ccc(NC(=O)c2ccc(C(C)(C)C)cc2)cc1	78.0*	8.9	28.9	57.6*	2.7	60.1*	67.9*	22.2	100.9*	45.8*	53.3*
CCCCN=C1NN=C(c2ccc3c(c2)OCCO3)CS1	-75.9	-48.0	-88.2	-20.3	-63.2	-27.4	x	x	x	x	x
COc1ccccc1-n1c(-c2ccccc2)c[nH]c1=S	-3.1	15.4	-7.9	3.8	-17.9	0.5	x	x	x	x	x
CC1=CC(C)(C)N=C(Nc2nc(C)c3cc(C)cc(C)c3n2)N1	-19.9	11.1	-11.8	18.1	10.5	50.4	26.3	16.3	-68.4	x	x
C[C@H]1CN=C(N(C)C)N1CCCCc1ccccc1	-33.7	13.4	-4.1	2.9	-3.0	2.3	x	x	x	x	x
COC(=O)[C@@H]1[C@H](O[Si](C)(C)C(C)(C)C)C2OC2C[C@H]1S(=O)(=O)c1ccccc1 (stereo partly drawn)	x	x	x	13.3	x	x	x	x	x	x	x
COc1cccc(-c2cc3nc(C)c(C)c(N4CCN(Cc5ccco5)CC4)n3n2)c1	x	x	x	0.0	x	x	x	x	x	x	x
O=S(=O)(c1cc(C(F)(F)F)ccc1Cl)N1CCN(c2ncnc3ccccc23)CC1	34.3	19.2	32.1	41.5*	17.5	61.0*	60.8*	19.2	43.6*	15.0*	60.5*
CCc1ccc(/C=C/c2c[nH]c3ccccc23)[n+](CC)c1	16.0	39.0	53.4	40.3*	27.4	77.9*	82.5*	31.5*	45.6*	1.2	38.4*
Cc1nc2ccc(NC(=O)c3cc(S(=O)(=O)N(C)c4ccccc4)ccc3Cl)cc2s1	24.2	14.7	43.1	77.8*	28.4	75.3*	73.2*	25.6*	52.6*	5.8	69.4*
CC(C)Oc1ccc(OCCCN2CCCCCC2)cc1	-12.3	0.8	-3.1	4.4	-25.1	5.5	x	x	x	x	x
Cc1cc(NC2CCCCC2)nc(NCc2ccccc2)n1	-21.8	32.9	5.1	52.4*	16.9	79.5*	57.8*	33.5*	17.3	-2.0	18.9
O=C(C(=Cc1ccccc1)CN1CCCCC1)c1ccccc1	22.3	-7.6	77.3*	51.6*	18.4	60.3*	77.5*	12.7	68.9*	72.3*	95.2*
C/C(=N/NC(=O)CSc1nnc(SCc2ccc(C)cc2)s1)c1cccc(O)c1	17.3	x	x	35.0	x	x	x	x	x	x	x
CC(C)Oc1cccc(C(=O)C2CCCN(Cc3cnn(C(C)C)c3)C2)c1 (stereo not drawn)	-8.9	11.8	9.9	-17.6	3.8	38.1	x	x	x	x	x
O=C(/C=C/c1ccncc1)c1ccc2c(c1)OCCO2	18.8	12.4	19.3	-15.8	-1.9	-0.6	x	x	x	x	x
C[n+]1c2n(c3ccccc31)N=C(c1ccc(-c3ccccc3)cc1)CS2	-54.3	62.7*	58.4	70.4*	-5.3	86.8*	89.0*	31.9*	11.6	8.0	64.6*
O=C(NCC1COCCO1)C1CCN(S(=O)(=O)c2ccc(Br)s2)CC1 (stereo not drawn)	-1.4	x	x	8.5	x	x	x	x	x	x	x
SMILES	NCOA2 inhibitor	NCOA3 inh	LRH-1 inv ag	COUP-TFII inh	SRC1 inh	Gli-Sufu antag	Gli-Sufu confirm	Gli cytotox	Wnt3a counter	Gal4-VP16 ctr	NR2F2 inh conf
CN(C)CCCNS(=O)(=O)c1ccc(N2CCN(Cc3ccc4c(c3)OCO4)CC2)c([N+](=O)[O-])c1	9.0	12.2	7.4	40.4*	-0.1	54.2	38.5	22.3	0.0	1.4	9.2
Fc1ccc2[nH]c3c(NCc4ccccc4)ncnc3c2c1	31.2	15.8	31.1	54.9*	25.0	60.4*	68.3*	12.0	34.3*	1.5	37.5*
CSC1SCC2C(=O)N(C)C(C(C)C)C(=O)OCC(NC(=O)c3cnc4ccccc4n3)C(=O)NC(C)C(=O)N(C)C1C(=O)N(C)C(C(C)C)C(=O)OCC(NC(=O)c1cnc3ccccc3n1)C(=O)NC(C)C(=O)N2C (stereo not drawn)	65.7*	86.3*	95.7*	51.1*	84.9*	80.2*	84.8*	72.6*	102.2*	29.4*	38.1*
CNC(=S)N/N=C/c1c(C(=O)OC)cnn1-c1ccc(F)cc1F	14.6	20.8	8.7	36.0	-2.3	7.1	x	x	x	x	x
COC(=O)[C@H](C)NC(=O)[C@@H]1CC=C[C@@H]2CCN(CCc3ccccc3)C(=O)[C@@H]21	x	x	x	2.4	x	x	x	x	x	x	x
Nc1ncnc2c(C3OC(CO)C(O)C3O)c[nH]c12 (stereo not drawn)	69.5*	94.0*	99.5*	81.8*	94.2*	86.7*	89.2*	85.5*	100.9*	48.9*	80.6*
Cc1cc(/C=C2\SC(=S)N(Cc3ccco3)C2=O)c(C)n1-c1cccnc1	-43.6	-39.4	-10.6	-4.3	-23.3	-26.3	x	x	x	x	x

Screening results from PubChem BioAssay.
